We go through 10 molecules from PubChem BioAssay (NCATS).

SMILES strings stand for the structures. Records with an inconclusive call do not appear. Unmarked numbers belong to inactive results. Activity calls are given as the source filed them. Calls follow the shape of the dose curve; as a rule, active = well fitted curve in the direction sought with a large enough effect; inconclusive = small, poorly fitted or top-dose-only effect, or another doubt; inactive = no such curve, though single readings can be large; an effect the other way counts as inactive or inconclusive.

The subject of one assay is HEK293T. Briefly: qHTS assay to identify novel small-molecules to repurpose for Merkel cell carcinoma treatment (AID 1296009). Also: nearly all actives have a fitted effect of over 60% in size. To be noted: MCC and control cell lines, CellTiter-Glo viability, 72 h; at 44.8 µM (top of the series) unless noted. Put shortly: (§1)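 Cells were treated for 72 hr at 37 degree celsius with compounds in 8- or 11-point dose response. Viability was read by CellTiter-Glo luminescence, normalized to no-cell (cytotoxicity) and DMSO controls.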
(In general: qHTS replaces the single test concentration by a dilution series.)

Another assay concerns MCC-13. The assay is described as above. To be noted: MCC and control cell lines, CellTiter-Glo viability, 72 h; series mostly up to 46 µM. Put shortly:
as §1

The next assay relates to MCC-26. The assay is described as above. To be noted: MCC and control cell lines, CellTiter-Glo viability, 72 h; series mostly up to 46 µM. Put shortly:
as §1
(Cellular ATP, detected with luciferase, serves as a proxy for viable cell number.)

Another assay has as its system MKL-1. The assay is described as above. Particulars: MCC and control cell lines, CellTiter-Glo viability, 72 h; series mostly up to 46 µM. Put shortly:
as §1

In another assay the test system is MKL-2. The assay is described as above. Particulars: MCC and control cell lines, CellTiter-Glo viability, 72 h; series mostly up to 46 µM. Put shortly: as §1
The next assay deals with UISO. The assay is described as above. Particulars: MCC and control cell lines, CellTiter-Glo viability, 72 h; series mostly up to 46 µM. Put shortly:
as §1

The test system of the next assay is WaGa. The assay is described as above. Particulars: MCC and control cell lines, CellTiter-Glo viability, 72 h; series mostly up to 46 µM. Put shortly:
as §1

The test system of the next assay is C33A. In words: Primary qHTS to identify gynecologic anti-cancer compounds using libraries of approved drugs and bioactive compounds (AID 1345084). Also: % is scaled to controls: 0 for no effect and ±100 for the full control effect; nearly all actives have a fitted effect of over 55% in size. Particulars: Gynecologic cancer cell panel viability, ATPlite luminescence, 48 h; series mostly up to 57.5 µM. Put shortly: (§2)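 Cells, 1,000 per well, were allowed to settle for 16 h at 37 C before compound addition. Five concentrations were tested for 48 h, and viability was read by ATPlite luminescence after 15 min at room temperature.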

In another assay the test system is CAOV3. Described as above. Particulars: Gynecologic cancer cell panel viability, ATPlite luminescence, 48 h; series mostly up to 57.5 µM. Put shortly:
as §2

The subject of another assay is CASKI. The assay is described as above. Particulars: Gynecologic cancer cell panel viability, ATPlite luminescence, 48 h; series mostly up to 57.5 µM. Put shortly: as §2
Another assay deals with TAB165. In words: qHTS profiling for inhibitors of Plasmodium falciparum proliferation (AID 504749). Also: nearly all actives have a fitted effect of over 60% in size. Also: potency is read from the fitted curve at half-maximal effect. Particulars: P. falciparum in erythrocytes, SYBR Green DNA, 72 h; series mostly up to 28.7 µM. Put shortly:
(§3)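 P. falciparum-infected erythrocytes (0.3% parasitemia, 2.5% hematocrit) incubated with compound 72 h at 37 C, 5% CO2. Parasite DNA detected by SYBR Green after lysis, overnight at room temperature; normalised to 0.29 uM artemisinin and DMSO.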

The test system of a further assay is W2. The assay is described as above. Particulars: P. falciparum in erythrocytes, SYBR Green DNA, 72 h; series mostly up to 28.7 µM. Put shortly:
as §3

The test system of the next assay is KB-3-1. Briefly: Cytotoxic Profiling of Annotated Libraries Using Quantitative High-Throughput Screening (AID 1296008). Also: nearly all actives have a fitted effect of over 60% in size. As to max response: % is scaled to controls: 0 for no effect and ±100 for the full control effect. Particulars: Five cell lines viability, CellTiter-Glo ATP luminescence, 48-72 h; max response: active compounds read low. Put shortly: (§4)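 Cells exposed to compounds for 48 or 72 hr at 37 degrees Celsius. Viability read as ATP-coupled luminescence with CellTiter-Glo after 10 min at room temperature.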

The next assay has as its system TAB113. In words: qHTS profiling for inhibitors of Plasmodium falciparum proliferation (AID 504749). Also: nearly all actives have a fitted effect of over 60% in size. Also: potency is read from the fitted curve at half-maximal effect. Particulars: P. falciparum in erythrocytes, SYBR Green DNA, 72 h; series mostly up to 28.7 µM. Put shortly:
as §3

Another assay concerns HACAT. In words: qHTS assay to identify novel small-molecules to repurpose for Merkel cell carcinoma treatment (AID 1296009). Also: nearly all actives have a fitted effect of over 60% in size. Particulars: MCC and control cell lines, CellTiter-Glo viability, 72 h; at 44.8 µM (top of the series) unless noted. Put shortly: as §1
In assay [1] the test system is NIH3T3. The description is as above. Particulars: MCC and control cell lines, CellTiter-Glo viability, 72 h; at 44.8 µM (top of the series) unless noted. Put shortly:
as §1

Assay [2] deals with NIH3T3. In words: Cytotoxic Profiling of Annotated Libraries Using Quantitative High-Throughput Screening (AID 1296008). Also: nearly all actives have a fitted effect of over 60% in size. As to max response: % is scaled to controls: 0 for no effect and ±100 for the full control effect. To be noted: Five cell lines viability, CellTiter-Glo ATP luminescence, 48-72 h; max response: active compounds read low. Put shortly:
as §4

On to `Nc1nc2ncc(CNc3ccc(C(=O)N[C@@H](CCC(=O)O)C(=O)O)cc3)nc2c(=O)[nH]1`, for which the molecule was classed as inactive in the assay on HEK293T. In addition, the Potency entry with MCC-13, with MCC-26, with MKL-1, with MKL-2, with UISO and in the assay with WaGa was “inactive” in each case. For the same molecule, the Potency entry in the assay on C33A, in the assay on CAOV3 and in the assay with CASKI was “inactive” each time.

Turning to `C#C[C@]1(O)CC[C@H]2[C@@H]3CCC4=CC(=O)CC[C@@H]4[C@H]3CC[C@@]21C`, the Potency result in the assay on MCC-13, in the assay on MCC-26, in the assay with MKL-1, in the assay with MKL-2, in the assay with UISO and in the assay on WaGa was “inactive” each time. In addition, the Potency entry in the assay with C33A, in the assay with CAOV3 and in the assay with CASKI was “inactive” each time.

Consider `C[C@@H]1C(=O)NC2=Nc3cccc(Cl)c3CN21`, for which the Potency result in the assay with TAB165 and with W2 was “inactive” in each case. Moreover, in the assay on KB-3-1, the max response is -2.45%.

`Cc1c(F)c(N2CCNC(C)C2)cc2c1c(=O)c(C(=O)O)cn2C1CC1` (stereo unspecified): the Potency entry in the assay with TAB113, in the assay on TAB165, in the assay on W2, in the assay with MCC-13, in the assay with MCC-26 and in the assay on MKL-1 was “inactive” each time. Also, the Potency result with MKL-2, with UISO, in the assay on WaGa, with C33A, with CAOV3 and in the assay with CASKI was “inactive” in each case. The molecule was classed as inactive in the assay with HEK293T.

As to `CNCCC=C1c2ccccc2CCc2ccccc21`, the Potency in the assay with W2 is 1.51 µM (active). Further, in the assay with KB-3-1, the max response is -9.12%.

For the molecule `Cc1ccnc(NS(=O)(=O)c2ccc(N)cc2)n1`, the Potency result with TAB113, in the assay with TAB165, in the assay with W2, with MCC-13, in the assay with MCC-26 and with MKL-1 was “inactive” in each case. Moreover, the Potency result with MKL-2, in the assay with UISO, in the assay on WaGa, in the assay on C33A, in the assay on CAOV3 and with CASKI was “inactive” in each case. In addition, the molecule was called inactive in the assay on HACAT and with HEK293T.

For the molecule `Nc1ccc(C(=O)O)cc1`, the Potency result in the assay with TAB113, with TAB165, with W2, in the assay with MCC-13, in the assay with MKL-1 and with MKL-2 was “inactive” in each case. Besides, the Potency result in the assay with UISO, in the assay with WaGa, in the assay with C33A and with CASKI was “inactive” each time. The molecule was called inactive in the assay with HACAT and in the assay with HEK293T.

In the case of `CC1=C(C(=O)O)N2C(=O)[C@@H](NC(=O)[C@H](N)c3ccc(O)cc3)[C@H]2SC1`, the molecule was classed as inactive in the assay on HEK293T. For the same molecule, the Potency entry in the assay on MCC-13, with MKL-1, in the assay on MKL-2, in the assay on UISO, in the assay on WaGa and in the assay on C33A was “inactive” throughout. Also, the Potency entry in the assay on CASKI is “inactive”.

Regarding `N[C@@H](CCC(=O)N[C@@H](CS)C(=O)NCC(=O)O)C(=O)O`, the outcome in the assay on HACAT and in the assay with NIH3T3 [1] was “inactive [at 17.4 µM]” throughout. Besides, the Potency result in the assay with MCC-13, with MCC-26, in the assay with MKL-1, with MKL-2, in the assay on UISO and with WaGa was “inactive” in each case. Moreover, the Potency result in the assay with C33A, with CAOV3 and in the assay with CASKI was “inactive” each time.

For the molecule `C[C@]12C=CC(=O)C=C1CC[C@@H]1[C@@H]2[C@@H](O)C[C@@]2(C)[C@H]1CC[C@]2(O)C(=O)CO`, the call in the assay with NIH3T3 [2] was inactive. For the same molecule, the Potency result with C33A, in the assay with CAOV3 and in the assay on CASKI was “inactive” each time.
